Measurements: PubChem BioAssay AID504690 (Sanford-Burnham Center for Chemical Genomics, 2011)
About 2,700 (0.77%) of roughly 350,000 compounds were called active. This excerpt belongs to a sample that is enriched for actives. Values without a mark were called inactive.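 The calls were made as follows: active = inhibition reaching at least a set limit at 20 µM in the primary screen (cut at about 59% in these data); inactive = the rest.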

These molecules were tested on glucose-6-phosphate dehydrogenase-6-phosphogluconolactonase (Plasmodium falciparum 3D7) (assay: PfG6PD enzyme inhibitors, primary screen, biochemical, fluorescence intensity, uHTS (AID 504690;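 also: 0% = DMSO wells with substrate and 100% = DMSO wells lacking glucose-6-phosphate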)). Settings: PfGluPho enzyme, NADPH resazurin-diaphorase fluorescence; at 20 µM; active compounds read high.
Molecule `C=CCc1cccc(/C=N/NC(=O)COc2ccc(-n3cnnn3)cc2)c1O` has an inhibition of -10.4%.
`CC(=O)Nc1sc2c(c1C(c1cccc(F)c1)N1CCN(CCO)CC1)CCCC2` (stereo not given) showed an inhibition of 7.18%.
For `Cc1cc(C)n(Cc2cnc(N3CCOCC3)s2)n1`, the inhibition was 2.1%.
`Cc1cccc(C(=O)OC(C)C(=O)NC2CCCc3ccccc32)c1O` (stereo not given) was tested, and the inhibition was -19.6%.
`O=C(COC(=O)Cn1cnc2ccccc2c1=O)NCc1ccccc1Cl` showed an inhibition of 11%.
`CC(C)Oc1ccc(C(=O)NC(C)(C)CO)cc1` gave an inhibition of -5.29%.
With `CC1CCN(c2nc3c(c(=O)[nH]c(=O)n3C)n2CCCc2ccccc2)CC1` the inhibition was 12.8%.
`CCC(=O)N1CCC(C(N)=O)(N2CCCCC2)CC1` gave an inhibition of -1.08%.
For `Nc1ccc(-c2nnc(-c3ccc(-c4ccccc4)cc3)o2)cc1`, the inhibition was 64% (active).
For `Nc1ccc2nc3c(=O)[nH]c(=S)[nH]c3nc2c1`, the inhibition was 83.3% (active).
`COc1cc(C(=S)NCc2ccccc2)cc(Br)c1O` was tested, and the inhibition was 66.8% (active).
With `Cc1cccc(NC(=O)c2cccc(S(=O)(=O)N3CCCC3)c2)n1` the inhibition was -1.18%.
In the case of `S=C(NN=Cc1ccccn1)Nc1ccccn1`, the inhibition is reported as 64% (active).
With `Cc1nc([N+](=O)[O-])nn1C12CC3CC(CC(Br)(C3)C1)C2` the inhibition was 71% (active).
`CC1(C)C=C2[C@H]3CC[C@@H]4[C@@]5(C)CCC(=O)C(C)(C)[C@@H]5CC[C@@]4(C)[C@]3(C)CC[C@@]2(C(=O)O)CC1` showed an inhibition of -28.4%.
`COc1ccc(OC)c(-n2cc3c(=O)n(C)c(=O)n(C)c3c2)c1` gave an inhibition of 17.5%.
Work on `CCOC(=O)c1c(C)nn(-c2ncccc2NC(=O)CCC(=O)O)c1C` yielded an inhibition of -27.7%.
Work on `O=C(COC(=O)CN1C(=O)C2CCCCC2C1=O)Nc1ccc(F)c(F)c1F` (stereo not given) yielded an inhibition of 14.5%.
In the case of `C=CCOc1ccccc1/C=N/NC(=O)Cc1ccccc1`, the inhibition is reported as 4.68%.
`CC1CCCCC1NC(=O)CSc1nnc(N)s1` (stereo not given) was tested, and the inhibition was -8.21%.
In the case of `O=C1/C(=C\Nc2ccccc2)CCN1c1ncccn1`, the inhibition is reported as 10.9%.
For `COc1c(O)ccc2c1CN1CCc3cc4c(cc3C1C2)OCO4` (stereo not given), the inhibition was 75.1% (active).
`Cc1cc(=O)n2[nH]c(-c3sccc3-n3c(C)ccc3C)cc2n1` gave an inhibition of 10.7%.
`C/C(=N/NC(=O)C1COc2ccccc2O1)c1ccco1` (stereo not given) was tested, and the inhibition was -17.2%.
`COc1ccc(Cc2nnnn2CC(=O)O)cc1` gave an inhibition of -4.83%.
In the case of `C=CCNC(=O)c1sc(SC)cc1-c1ccc(Cl)cc1`, the inhibition is reported as 9.14%.
In the case of `O=C1C(Cl)=C(Oc2ccccc2)C(=O)c2ccccc21`, the inhibition is reported as 128% (active).
`Cc1cc(Nc2ccc(Cl)cc2)nc(N2CCOCC2)n1` was tested, and the inhibition was 74.6% (active).
For `COc1cc(OC)c(C(=O)Nc2ccc(N(C)C)cc2)cc1OC`, the inhibition was 70.5% (active).
Work on `O=C(O)C1CCN(c2ccc([N+](=O)[O-])cc2[N+](=O)[O-])CC1` yielded an inhibition of -6.12%.
`CCOC(=O)C(=Cc1ccccc1OC)C(=O)OCC` was tested, and the inhibition was -10.6%.
Molecule `CCCCCN(C(=O)CCC(=O)OCC(=O)NCc1ccc(OC)cc1)c1c(N)n(CCCC)c(=O)[nH]c1=O` has an inhibition of 6.98%.
Work on `Cc1cc(OCC(=O)Nc2nccs2)c2c(C)c(C)c(=O)oc2c1` yielded an inhibition of 0.15%.
`CCCCNC(=O)c1ccccc1NC(=O)C1=C(C)OCCS1` was tested, and the inhibition was -13.5%.
For `COc1cc(C=NNC(=O)c2cccnc2)ccc1OC(=O)c1ccccc1F`, the inhibition was 0.22%.
`O=C(NCc1ccccc1)C1CCCN(S(=O)(=O)c2cccs2)C1` (stereo not given) gave an inhibition of 3.61%.
For `C=C(C)C(=O)Nc1cccc(C2=NOC3(C2)C[C@H](C(N)=O)N(C(=O)C(c2ccccc2)c2ccccc2)C3)c1` (stereo not given in full), the inhibition was -3.38%.
`COC(=O)CCCC1=CC2=CC(=O)C(C)(OC(=O)c3cccs3)C(=O)C2=CN1c1cccc(C#N)c1` (stereo not given) showed an inhibition of 31.5%.
With `COc1ccccc1CCCNC(=O)C1CCC(=O)N(CCN2CCOCC2)C1` (stereo not given) the inhibition was -4.18%.
`CCOC(=O)CSc1nnc(NC(=O)c2cccc(S(=O)(=O)N3CCCCC3)c2)s1` gave an inhibition of -28.5%.
Work on `CCC(C)C(=O)Nc1cc([N+](=O)[O-])ccc1Cl` (stereo not given) yielded an inhibition of -12.1%.
With `CC(=O)c1c(C)[nH]c(=S)c(C#N)c1-c1ccc(F)cc1` the inhibition was 36.1%.
`O=C(CC1Oc2ccccc2NC1=O)NCCCN1CCN(Cc2ccccc2)CC1` (stereo not given) showed an inhibition of 17.8%.
`Cc1ccc(OS(=O)(=O)c2ccc(-c3csc(C)n3)s2)c(C)c1` gave an inhibition of 17.7%.
Work on `CCOc1c2ccc(C(=O)NCc3ccc(OC(F)(F)F)cc3)cc2nn1C` yielded an inhibition of 1.65%.
Molecule `CCCCC1=CC2=CC(=O)C(C)(OC(=O)CC)C(=O)C2=CN1CCCOC(C)C` (stereo not given) has an inhibition of 34.2%.
`COc1ccc(Cl)cc1NC(=O)CN(C)C(=O)CCCc1c[nH]c2ccccc12` was tested, and the inhibition was 78.4% (active).
`COc1ccc(CCN=C2SCC(=O)N2Cc2ccccc2)cc1OC` was tested, and the inhibition was -8.19%.
`O=C(NC1CCCC1)C(c1ccc(Cl)cc1)N(C(=O)c1csnn1)C1CC1` (stereo not given) was tested, and the inhibition was -0.62%.
`COC(=O)CSc1nc2c(c(C3CC=CCC3)c1C#N)CCC2` (stereo not given) was tested, and the inhibition was -38.4%.
For `COc1ccc2[nH]c(=O)c(C3c4cc(OC)c(OC)cc4CCN3C(=O)c3ccco3)cc2c1` (stereo not given), the inhibition was 8.2%.
`COc1ccc([N+](=O)[O-])cc1N(CC(O)Cn1nnc2ccccc21)S(=O)(=O)c1ccc(C)cc1` (stereo not given) was tested, and the inhibition was -4.47%.
`COc1ccc(-c2nn(-c3ccccc3)cc2/C=N/Nc2ccccn2)cc1OC` was tested, and the inhibition was 70.3% (active).
For `C/C=C/C=C/C(=O)OCC(=O)Nc1ccc(Cl)cc1`, the inhibition was 8.86%.
`C#CCOCCOCCOCCNc1nc(N2CCN(C(=O)CCCCCCCCCCNC(=O)[C@H]([C@@H](C)CC)n3cc(CCCCN=C(N)N)nn3)CC2)nc(N2CCN(C(=O)CCCCCCCCCCNC(=O)[C@H](CO)n3cc(CCCSC)nn3)CC2)n1` gave an inhibition of 44.4%.
For `NC(=O)c1c(Nc2nc3c(F)cccc3s2)sc2c1CCCC2`, the inhibition was 63.4% (active).
`CC(Sc1nnc(COc2ccccc2)n1-c1ccccc1)C(=O)O` (stereo not given) gave an inhibition of -12.2%.
In the case of `Cc1ccc(-n2ncc(C(=O)NC3CC3)c2C2CCN(C(=O)OC(C)(C)C)CC2)c(C)c1`, the inhibition is reported as -21.1%.
`Cc1ccc(C(=O)OCC(=O)Nc2ccc(Cl)cn2)cc1S(=O)(=O)N1CCOCC1` was tested, and the inhibition was -1.58%.
For `Cc1cc(N)n2nc(-c3ccc(C(C)(C)C)cc3)cc2n1`, the inhibition was 84.5% (active).
Work on `CN(C)c1nccc(NCc2ccccc2)c1C#N` yielded an inhibition of -1.06%.
`COc1ccc(Nc2ncc(F)c(N3CCOCC3)n2)cc1` gave an inhibition of -2.57%.
With `CCOC(=O)c1cc(-c2sc(NC(=O)c3ccccc3)nc2C)n(CCO)n1` the inhibition was 5.2%.
`COC(=O)C(C(=O)Nc1cccc(Cl)c1C)C1CCCC1` (stereo not given) was tested, and the inhibition was 5.12%.
`CCc1ccc2[nH]c(=O)c(Cc3ccccc3)c(O)c2c1` was tested, and the inhibition was -9.56%.
`O=C(Nc1nncs1)c1cccc(S(=O)(=O)N2CCCCC2)c1` was tested, and the inhibition was -40.8%.
`Cc1nc2ccc(NC(=O)c3cccc(S(=O)(=O)N4CCOCC4)c3)cc2s1` showed an inhibition of 19.6%.
For `O=C(C1CCC1)N1CCN(c2ccccc2)CC1`, the inhibition was -11.2%.
With `Cc1ccc(-n2c(C)cc(C(=O)CSc3nnc4ccccn34)c2C)cc1` the inhibition was 26.1%.
Work on `O=C(c1ccc(NS(=O)(=O)c2ccc3[nH]c(=O)[nH]c3c2)cc1)N1CCCCC1` yielded an inhibition of -7.11%.
Molecule `O=c1[nH]c(/C=C\c2cccc(C(F)(F)F)c2)nc(O)c1[N+](=O)[O-]` has an inhibition of 1.8%.
`Cc1nc(N2CCOCC2)sc1C(=O)NN` was tested, and the inhibition was 61.7% (active).
In the case of `Cc1cccc(C)c1NC(=O)C1CCCN1C(=O)OC(C)(C)C` (stereo not given), the inhibition is reported as -0.36%.
With `COc1ccc(C(=O)Nc2sc(C)c(C)c2CN2CCOCC2)cc1` the inhibition was 3.12%.
For `FC(F)(F)C1CCCN(c2nsc3ccccc23)C1` (stereo not given), the inhibition was 110% (active).
With `CCOC(=O)C1(CCOc2ccccc2)CCN(C(=O)c2cncs2)CC1` the inhibition was -8.03%.
`CC(NC(=S)Nc1ccc(S(N)(=O)=O)cc1)c1ccc2c(c1)OCO2` (stereo not given) gave an inhibition of -1.17%.
In the case of `CCOC(=O)C1=C(c2ccc(OC)cc2)C(=O)c2ccccc2C1=O`, the inhibition is reported as 101% (active).
Molecule `c1ccc2cc3c(NCCN4CCOCC4)ccnc3cc2c1` has an inhibition of 6.78%.
Work on `CC(C)NC(=O)/C(C#N)=C\c1ccc(N(C)C)c(Br)c1` yielded an inhibition of -1.04%.
In the case of `Cc1c(NC(=O)CSc2cccc3cccnc23)c(=O)n(-c2ccccc2)n1C`, the inhibition is reported as 6.71%.
`CCCCSc1nc2c(c(=O)n1CC)SC(C)C2` (stereo not given) showed an inhibition of -22.8%.
`CCOC(=O)c1c(C)[nH]c(C)c1C(=O)CSc1nc(N)cc(N)n1` gave an inhibition of 9.63%.
Work on `Cc1oc(C)c(C(=O)NCCCC(=O)O)c1C(=O)NCCCC(=O)O` yielded an inhibition of 2.34%.
For `COc1ccc(NC(=O)c2sc(N3CCOCC3)nc2-c2ccccc2)c(OC)c1`, the inhibition was 7.35%.
For `COc1ccc(OCc2nnc3n2N=C(c2ccccc2)C(CC(=O)O)S3)cc1` (stereo not given), the inhibition was 88.1% (active).
With `COc1ccc(-c2c(C)cc3oc(=O)cc(-c4ccccc4)c3c2C)cc1C=O` the inhibition was 1.07%.
`O=C(Nc1nnc(-c2ccccc2)o1)c1cccc(S(=O)(=O)N2CCOCC2)c1` showed an inhibition of 0.98%.
With `COc1ccccc1-n1c(=S)[nH]c2c(sc(=S)n2-c2ccc(C)cc2C)c1=O` the inhibition was 78.9% (active).
`CCOC(=O)c1cnn2c(SC)ncnc12` was tested, and the inhibition was 5.86%.
